# Compound activity from PubChem BioAssay.
# In the library only some 10% were active in any assay of this set; here they are far more common.
# CtBP-E1A inh – qHTS Assay for Inhibitors of the CtBP/E1A Interaction; CtBP / adenovirus E1A interaction (AlphaScreen); AlphaScreen GST-E1A/His-CtBP binding, 1536-well; stronger effect = lower value; activity change, % (no concentration beside the values); 340,000 tested, 0.49% active; AID 651724, 2012; in the data active = activity change below about -65%; inconclusive = mostly about -30% to -63%; also: % is scaled to controls: 0 for no effect and ±100 for the full control effect
#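 Steps: dispense buffer (Tris pH 8.0, NaCl 300 mM, TCEP 1 mM, BSA, Tween 20); add 5X protein mix (GST-E1A, His-CtBP, 125 nM each); pin 23 nL compound; 2 h at 37 °C, dark; add 5X beads (50 ug/mL); 1 h; read.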
# Six1-Eya2 blk – qHTS Assay for Inhibitors of the Six1/Eya2 Interaction; activity change, % (test concentration not listed); AID 651725, 2012; AlphaScreen GST-Six1/His-Eya2 binding, biochemical; stronger effect = lower value; Homeobox protein SIX1 (Homo sapiens) + Protein phosphatase EYA2 (Homo sapiens), …; 360,000 tested, 0.56% active; in the data active = activity change below about -65%; inconclusive = mostly about -30% to -63%; also: % is scaled to controls: 0 for no effect and ±100 for the full control effect
#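 AlphaScreen with GST-Six1 and His-Eya2 (5X mix: 250 nM and 500 nM), glutathione donor and nickel acceptor beads; buffer 50 mM Tris pH 8.0, 300 mM NaCl, 1 mM TCEP; 1 h at 37 C in the dark.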
# BAZ2B inh – qHTS Assay for Inhibitors of BAZ2B. 360,000 tested, 4.4% active. Potency, µM (titrated, usually from 114 µM), for the others: top-dose activity change, negative = inhibition, actives largely listed as inhibitors. AID 504333, 2011. AlphaScreen BAZ2B-H3K14Ac peptide displacement. Bromodomain adjacent to zinc finger domain protein 2B (Homo sapiens), Q9UIF8; also: potency is read from the fitted curve at half-maximal effect; % is scaled to controls: 0 for no effect and ±100 for the full control effect; nearly all actives have a fitted effect of over 60% in size
#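 In this displacement format the biotinylated H3(5-23) peptide acetylated at Lys14 serves as ligand at 50 nM, with BAZ2B at 50 nM in PBS pH 7.4 containing 0.01% Tween-20. Donor and acceptor beads are 10 ug/mL final.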
# G9a block – qHTS Assay for Inhibitors of Histone Lysine Methyltransferase G9a. Histone-lysine N-methyltransferase EHMT2 (Homo sapiens), Q96KQ7. G9a H3K9 monomethylation, AlphaScreen, 2 h. Potency, µM (doses to about 102 µM), for the others: top-dose activity, negative = inhibition, actives largely listed as inhibitors. 350,000 tested, 8.8% active. AID 504332, 2011; also: potency is read from the fitted curve at half-maximal effect; % is scaled to controls: 0 for no effect and ±100 for the full control effect; nearly all actives have a fitted effect of over 75% in size
#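 Step 1: enzyme (final 20 nM) with compound, 15 min RT. Step 2: substrate peptide 500 nM and SAM 20 uM, 2 h RT. Step 3: anti-H3K9me1 antibody and AlphaScreen beads, 10 min, then plate read.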
# HP1b chromo inh – HTS for Inhibitors of HP1-beta Chromodomain Interactions with Methylated Histone Tails; AID 540317, 2011; Chromobox protein homolog 1 (Homo sapiens), P83916; Potency, µM (titrated, usually from 114 µM), without a hit: at the top dose activity change, negative = inhibition, usual class: inhibitors; 390,000 tested, 0.56% active; AlphaScreen HP1-beta / biotin-H3K9me3 peptide binding; also: potency is read from the fitted curve at half-maximal effect; nearly all actives have a fitted effect of over 70% in size
#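 Compound inhibition of the preformed complex between 50 nM HP1-beta and 50 nM biotinylated H3K9me3 peptide was read by AlphaScreen. Buffer was PBS pH 7.4 with 0.01% Tween-20. Incubations ran 30 min at room temperature, with 10 ug/mL donor/acceptor beads.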
# JMJD2A Tudor – qHTS Assay for Inhibitors of JMJD2A-Tudor Domain; AlphaScreen JMJD2A-Tudor / H3K4me3 peptide binding; 390,000 tested, 4.4% active; AID 504339, 2011; Lysine-specific demethylase 4A (Homo sapiens), O75164; Potency, µM (doses to about 114 µM), for inactives: at the top dose activity change, negative = inhibition, most hits filed as inhibitors; also: potency is read from the fitted curve at half-maximal effect; % is scaled to controls: 0 for no effect and ±100 for the full control effect; nearly all actives have a fitted effect of over 50% in size
# The depositor's hits bear a star; ? = inconclusive; · = not tested or not shown; [ ] = remark or other dose. Unless noted, calls follow the shape of the dose curve; as a rule, active = well fitted inhibition curve with a large enough effect; inconclusive = small, poorly fitted or top-dose-only effect; inactive = no such curve, though single readings can be large or run the other way.
SMILES,CtBP-E1A inh,Six1-Eya2 blk,BAZ2B inh,G9a block,HP1b chromo inh,JMJD2A Tudor
O=C(CCCc1nc2ccccc2s1)NCc1ccccc1F,9.4,-1.2,-5.4%,9.6%[59 µM],36.1%,6.7%
Cn1c(N)c(C(=O)Nc2ccccc2F)sc1=S,·,-4.5,-32.5%,50.1µM*,?,-33.2%
Cc1cc2c(cc1S(=O)(=O)Nc1ccc(C(C)C)cc1)OCCN2C,·,·,?,-20.7%[59 µM],40.4%,-15.5%
C#CCOCCOCCOCCNc1nc(N2CCN(C(=O)[C@H](C)n3cc(CCCN=C(N)N)nn3)CC2)nc(N2CCN(C(=O)[C@H](CCCCN)n3cc(CCCC)nn3)CC2)n1,·,·,?,4.47µM*,·,·
CCn1c(SCC(=O)Nc2cc(C)on2)nnc1-c1cccc(C)c1,1.6,-2.4,0.3%,17.3%,20.0%,-11.6%
Cc1c(NC(=O)Nc2ccc(Br)cc2F)sc2nc3n(c(=O)c12)CCC(C)CC3 (stereo not drawn),·,·,2.1%,-0.2%[59 µM],36.5%,0.0%
Cc1ccc(C)c(NC(=O)COC(=O)c2cccc(S(=O)(=O)N3CCCC3)c2)c1,-1.8,-1.9,·,·,·,·
C=CCn1c(SCC(=O)NC2CCCC2)nnc1-c1cccnc1,2.1,1.4,1.3%,·,23.4%,-13.7%
CC(=O)C1=C(C)NC(SCC(=O)c2ccc(Cl)cc2)=C(C#N)C1c1ccco1 (stereo not drawn),-12.7,0.0,-5.0%,?,30.5%,-24.5%
COc1ccc(-n2c(=O)c(-c3cn(C)c4ccccc34)nc3cnc(N4CCOCC4)nc32)cc1,·,·,·,10.8%[0.501 µM],·,·
O=C1C=CC(=O)N1c1ccccn1,-1.0,7.0,·,·,?,89.1µM*
COc1cc2c3c(c1)c(N=NC(N)=S)c(O)n3C(C)(C)C=C2C,-7.2,-0.6,-19.4%,·,5.9%,-21.0%
Cc1ccc(S(=O)(=O)NC(N)=NCCC[C@@H](N)C(=O)Nc2cc(C(F)(F)F)ccc2Cl)cc1,·,·,·,·,·,-25.3%
O=C(c1cccc(Cl)c1)C1CCCN(S(=O)(=O)c2ccccc2)C1 (stereo not drawn),31.5,8.6,-19.8%,48.6%,70.3%,12.5%
Cn1c2c(c(=O)n(C)c1=O)C1(C(=O)Nc3ccccc31)C(C#N)=C(N)O2 (stereo not drawn),6.9,4.4,-0.1%,0.0%[0.0925 µM],60.4%,-16.2%
O=S(=O)(c1ccc2ccccc2c1)N1CCN(c2ccc(O)cc2)CC1,·,?,·,·,?,35.5µM*
O=[N+]([O-])c1cc([N+](=O)[O-])c(Oc2ccc(Br)cc2Br)cc1NN1CCCCC1,-2.3,0.9,?,15.8µM*,?,10µM*
CCN(CC)S(=O)(=O)c1ccc(NC(=O)Cc2cccs2)cc1,·,-1.0,70.8µM*,-7.2%[59 µM],?,-22.6%[11.4 µM]
CCc1nnc2c(Nc3ccc(N(CC)CC)cc3C)nc3ccccc3n12,·,·,31.6µM*,17.8µM*,?,15.8µM*
O=C(NC(=S)NN1CCCCC1c1cccnc1)c1ccc(Br)cc1 (stereo not drawn),5.5,10.7,0.1%,44.7µM*,11.6%,-14.7%
COc1cc(NC(=O)c2ccc(OCc3c(C)noc3C)c(OC)c2)cc(OC)c1,-22.7,-16.8,·,·,25.0%,-11.7%
Cc1ccc(NC(=O)CN(C)S(=O)(=O)c2ccc3c(c2)n(C)c(=O)c(=O)n3C)cc1F,·,·,5.3%,9.1%[59 µM],39.2%,-2.3%
CC1CCC2(CC1)NC(=O)N(CC(=O)Nc1nc(-c3ccc(F)cc3)cs1)C2=O (stereo not drawn),-2.5,-1.7,-3.2%,50.1µM*,11.7%,5.2%
CC1(C)Cc2c(sc(NC(=O)c3ccccc3Cl)c2C(=O)O)CO1,-3.6,-4.6,?,?,41.3%,-5.8%
C=CCOc1cccc(C2C(C(=O)c3ccco3)=C(O)C(=O)N2Cc2ccncc2)c1 (stereo not drawn),-0.4,-2.6,-28.1%,?,53.3%,-5.6%
SMILES,CtBP-E1A inh,Six1-Eya2 blk,BAZ2B inh,G9a block,HP1b chromo inh,JMJD2A Tudor
CCOC(=O)C1=C(C)NC(=O)NC1C (stereo not drawn),2.2,0.5,2.6%,4.0%[12.7 µM],9.5%,-11.7%
Cc1cccc(/C=N/n2c(C)nnc2C)c1,6.5,-1.5,0.8%,?,-5.1%,5.0%
COc1ccc(N2CCN(S(=O)(=O)c3cc(-c4cc(C)no4)ccc3C(C)C)CC2)cc1,·,2.8,10µM*,22.4µM*,29.0%,-4.9%
CC(=O)Nc1ccc(NC(=O)CSc2ccc(-c3ccco3)nn2)cc1,2.0,-17.3,?,28.2µM*,5.8%,?
Nc1c(/C=C2/C=CC(=O)C(O)=C2)c(=O)nc2sc(CC(=O)N3CCCC3)nn12,·,?,20µM*,35.5µM*,?,25.1µM*
Cn1cccc1Cc1nnc(SCC(=O)NC2CCCCC2)n1CCc1ccccc1,-4.5,-15.2,-38.9%,44.7µM*,24.9%,?
Cc1ccc(S(=O)(=O)CCC(=O)OCC(=O)NCCc2ccccc2)cc1,1.0,4.6,8.4%,?,-11.5%,-21.3%
O=C(COC(=O)CCc1ccccc1)NC1CCS(=O)(=O)C1 (stereo not drawn),5.7,-3.3,-5.8%,50.1µM*,12.6%,-11.7%
COc1ccc(NC(=O)CSc2nnc(Cc3cccn3C)n2-c2ccc(OC)cc2)cc1,-4.1,-8.3,50.1µM*,44.7µM*,18.3%,-19.7%
COCCNC(=O)CCC1CCN(Cc2cccc(Oc3ccccc3)c2)CC1,-10.0,9.5,11.2%,·,10.9%,-4.8%
CCn1cc(C(=O)NCc2ccco2)c(=O)c2cc(F)c(N3CCN(C(=O)c4ccco4)CC3)cc21,-22.2,-16.6,56.2µM*,14.1µM*,24.1%,-30.1%
O=C(c1ccc(C#Cc2ccccc2)o1)N1CCN(c2ccccn2)CC1,-16.2,-8.3,?,44.7µM*,?,-18.4%
CC1=CC(C)(C)n2c(O)c(N=N)c3cc(C)cc1c32,-4.8,?,44.7µM*,?,?,50.1µM*
Oc1ccc(/C=N/Nc2nc(N3CCCC3)nc(N3CCCC3)n2)cc1O,10.7,-0.8,-22.1%,10µM*,9.5%,?
COc1ccc(C2Nc3ccccc3C(=O)N2Cc2ccccc2)cc1COc1ccc(C)cc1 (stereo not drawn),·,·,·,·,·,-14.3%
Cn1cc(C(=O)O)c(=O)c2cc(S(=O)(=O)N3CCOCC3)ccc21,·,·,-1.6%,-1.1%[59 µM],9.3%,-8.3%
O=C(O)CN1C(=O)CSC1=S,-13.3,-5.2,-24.0%,?,8.3%,-2.1%
